Screening data deposited in PubChem BioAssay by several laboratories.
PTPN22 act: LYP (human) phosphatase activation; activation, % at 2 µM; hit rate 0.11% among 96,000; AID 697; Q9Y2R2; recombinant LYP, DiFMUP fluorescence; 0 = plate median, 100 = signal doubled;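 active = activation at 2 µM above a set limit, the mean plus 5 SD, cut at about 37% in these data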
Target sequence (Q9Y2R2 whole entry, looked up): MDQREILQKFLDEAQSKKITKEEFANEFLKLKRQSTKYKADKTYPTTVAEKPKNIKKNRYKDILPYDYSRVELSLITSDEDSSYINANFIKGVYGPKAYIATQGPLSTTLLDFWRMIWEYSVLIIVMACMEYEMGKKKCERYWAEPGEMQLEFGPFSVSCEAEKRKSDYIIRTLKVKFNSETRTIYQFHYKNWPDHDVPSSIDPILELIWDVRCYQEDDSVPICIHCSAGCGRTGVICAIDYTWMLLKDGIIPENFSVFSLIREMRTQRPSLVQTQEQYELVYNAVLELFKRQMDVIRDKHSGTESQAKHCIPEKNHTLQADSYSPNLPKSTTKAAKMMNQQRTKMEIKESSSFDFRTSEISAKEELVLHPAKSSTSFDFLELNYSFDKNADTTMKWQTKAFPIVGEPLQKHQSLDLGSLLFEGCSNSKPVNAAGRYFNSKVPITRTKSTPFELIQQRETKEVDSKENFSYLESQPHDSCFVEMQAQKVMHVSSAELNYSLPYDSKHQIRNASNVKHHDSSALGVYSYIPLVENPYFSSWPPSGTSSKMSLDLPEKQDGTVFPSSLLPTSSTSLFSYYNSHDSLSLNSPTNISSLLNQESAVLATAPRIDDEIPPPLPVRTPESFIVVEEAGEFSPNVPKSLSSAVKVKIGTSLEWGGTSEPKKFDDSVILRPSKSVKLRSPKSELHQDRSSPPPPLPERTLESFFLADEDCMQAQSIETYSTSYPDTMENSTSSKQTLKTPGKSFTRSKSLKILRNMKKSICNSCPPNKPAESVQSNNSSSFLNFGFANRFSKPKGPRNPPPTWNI
Measles CPE: protection of cells from measles virus; Measles virus-infected cells, CPE protection, absorbance; protection (pct of control), % at 4 µM; hit rate 1.5% among 140,000; in the data active = protection mostly above about 24%, no sharp cut-off; inactive = mostly below about 26%
PTPN22 inh 2: blocks human PTPN22 phosphatase activity; hit rate 0.21% among 96,000; inhibition, % at 2 µM; recombinant LYP catalytic domain, DiFMUP fluorescence; AID 640;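 active = inhibition at 2 µM at or above a set limit, the screen mean plus 3 SD, cut at about 24% in these data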;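 note: 0% = DMSO with enzyme and 100% = enzyme fully blocked by orthovanadate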
Numbers without * were called inactive; · = no result given. An excerpt weighted towards active compounds, which were near 1.7% of everything screened.

SMILES | PTPN22 act | Measles CPE | PTPN22 inh 2
O=C(N/N=C/c1ccc[nH]1)c1ccccc1[N+](=O)[O-] | · | 13 | ·
O=C(CCc1ccc(CCC(=O)c2cccs2)s1)c1cccs1 | · | 1 | ·
CC1CCCC(n2c(=S)[nH]c3ccccc3c2=O)C1C (stereo not given) | -8 | 32* | 5
O=C(CSc1n[nH]c(-c2cccs2)n1)NCc1ccc2c(c1)OCO2 | -3 | 12* | 4
COCC(=O)Nc1nc(-c2ccccc2)c(C)s1 | · | 1 | ·
FC(F)(F)c1cccc(NCc2cn3cccnc3n2)c1 | 2 | 55* | -4
Cc1ccc(CNC(=O)c2cn(C)c(=O)c3c2c2ccccc2n3C)o1 | -9 | 8 | 12
CC(C)(C)N1C(=O)c2ccccc2NC(=O)N1Cc1ccc(Br)cc1 | 5 | 21 | -5
COc1ccccc1OCCNC(=O)c1cc(F)c(F)cc1Cl | · | 4 | ·
COc1ccc(S(=O)(=O)Cc2ccc(C(=O)NCc3ccc(F)cc3)o2)cc1 | 1 | 32* | -3
CCn1c(COc2ccccc2)nnc1SCC(=O)Nc1cc(C)ccc1OC | 6 | 15 | -4
CCc1ccc(OCC(=O)NC(NC(=S)Nc2ccccc2OC)C(Cl)(Cl)Cl)cc1 (stereo not given) | · | 43* | ·
COC(=O)c1ccccc1NC(=S)NC(NC(=O)COc1ccccc1)C(Cl)(Cl)Cl (stereo not given) | 0 | 4 | 4
Cc1cc(NC(=O)CCC(=O)N(CCc2ccccc2)C(C(=O)NC2CCCC2)c2ccco2)no1 (stereo not given) | -17 | 12 | 16
CC1=NN(c2ccccc2)C(=O)/C1=C\C=C1\N(C)c2ccccc2C1(C)C | · | 59* | ·
Cc1cc2cc(CNC(=O)Nc3cccc(Cl)c3)ccc2n1C | 8 | 2 | -9
CCn1ncc(Br)c1C(=O)Nc1ccn(C23CC4CC(CC(C4)C2)C3)n1 | · | 41* | ·
Cc1cc(=O)n2nc(N3CCC(C(=O)N4CCN(C)CC4)CC3)sc2n1 | · | 5 | ·
O=C(NCc1ccc2c(c1)OCO2)c1cccs1 | · | 20 | ·
Cc1cc(N2CCN(C(=O)c3ccco3)CC2)n2ncc(-c3ccccc3)c2n1 | 7 | 39* | -8
CCC(CC)NC(=O)CCc1nc2ccccc2c(=O)[nH]1 | 9 | 2 | -6
COc1ccc(Cl)cc1NC(=O)Cn1c(=O)n2nc(C)nc2c2ccccc21 | · | 20 | ·
Cc1cc(C)n(-c2nc(Nc3ccccc3C)nc(-n3nc(C)cc3C)n2)n1 | -16 | 4 | 17
COc1ccccc1OCCN1CSC(=S)N(C)C1 | · | 34* | ·
O=C(CSc1n[nH]c(-c2cccs2)n1)NCc1cccs1 | -3 | 7 | 3
SMILES | PTPN22 act | Measles CPE | PTPN22 inh 2
CCCC(=O)Nc1nc(-c2ccc3c(c2)CCN3S(C)(=O)=O)cs1 | 0 | 1 | -3
O=C(NC1CCCC1)c1ccc(Br)o1 | 1 | 10 | 0
CC1CCC(n2c(=S)[nH]c3ccccc3c2=O)CC1 (stereo not given) | 2 | 9 | -2
CCCCn1c(NC(=O)c2ccccc2Cl)c(C#N)c2nc3ccccc3nc21 | -4 | 6 | 3
COc1ccc(C(C)=O)cc1CSc1nnc(C)n1-c1ccccc1 | · | 33 | ·
N#Cc1c(NC(=O)c2ccccc2Cl)n(Cc2ccccc2)c2nc3ccccc3nc12 | · | 47* | ·
COc1ccccc1N1CCN(C2=CC(=O)CCC2)CC1 | · | 15 | ·
Cn1c(=O)c2c(ncn2CC(N)=O)n(C)c1=O | -14 | 0 | 13
O=C(N/N=C/c1ccncc1)c1cc2c(ccc3ccccc32)o1 | -15 | 7 | 18
N#Cc1c(Nc2ccc(F)cc2)sc(C(=O)c2ccccc2)c1N | · | 15 | ·
Nc1nc(NCc2cccs2)nn1-c1ccccc1 | 0 | · | -2
Nc1nnnn1/N=C/c1ccccc1C(F)(F)F | -70 | -1 | 69*
COc1ccc(-c2[nH]c(-c3cccc(OC)c3)nc2SCC(=O)NC2CCCC2)cc1 | · | 20 | ·
CCCCC(=O)NC1=C(C(=O)OC)SCC1 | · | 9 | ·
CCOC(=O)C1CCN(C(=O)CS(=O)Cc2nc(-c3ccc(C)cc3)oc2C)CC1 (stereo not given) | -2 | 46* | 0
COC(=O)c1ccccc1NC(=S)NC(=O)c1cccc2ccccc12 | -8 | 59* | 8
CCc1c(O)nc(SCC(=O)Nc2ccc3c(c2)CCC3)[nH]c1=O | -5 | 20 | 4
Cc1ccc(C(=O)Nc2ccccc2SCC2CSc3nc4ccccc4c(=O)n32)cc1 (stereo not given) | 4 | 63* | -7
COC(=O)c1ccc(C)c(NC(=O)c2c(-c3ccccc3)noc2C)c1 | -11 | 16 | 9
COc1ccc(C)cc1NC(=O)C1CC(=O)OC12CCCCC2 (stereo not given) | 8 | 4 | -6
O=C(CSc1ncccn1)Nc1ccc(S(=O)(=O)N2CCCCC2)cc1 | -12 | 5 | 9
COc1cccc(N=c2oc3ccccc3cc2-c2nc3ccccc3[nH]2)c1 | -10 | 12 | 12
Cc1ccc2nc(NC(=O)Cn3nc(C)c([N+](=O)[O-])c3C)sc2c1 | · | 19 | ·
CCc1ccc(OCC(=O)NCCOc2ccccc2)cc1 | 4 | 5 | 0
CCC(C(=O)NCc1ccco1)N(C(=O)CNS(=O)(=O)c1ccccc1)C1CCCCC1 (stereo not given) | -2 | 19 | 2
SMILES | PTPN22 act | Measles CPE | PTPN22 inh 2
COc1cccc2c(=O)n(CC(=O)Nc3ccccc3)ccc12 | 13 | 90* | -14
Cc1ccc(S(=O)(=O)N(CC(=O)NCCC2=CCCCC2)Cc2ccccc2)cc1 | -4 | 17 | 3
S=c1sc(SCCOc2ccccc2)nn1-c1ccccc1 | · | 93* | ·
O=C(c1ccc(CS(=O)(=O)c2ccc(Br)cc2)o1)N1CCN(C2CCCCC2)CC1 | 1 | 14 | -5
CCOC(=O)c1cn(-c2ccc(F)c(F)c2F)c2c(F)c(F)c(F)cc2c1=O | 6 | 7 | -2
CCOC(=O)Cc1cc(=O)n2[nH]c(C)c(-c3ccc(OC)cc3)c2n1 | -6 | 19 | 9
CC1CC(C)CN(C(=O)C2CCCN(S(=O)(=O)c3cccc4nonc34)C2)C1 (stereo not given) | 0 | 53* | 1
Nc1[nH]c(N=NC(=O)c2ccc(Cl)cc2)c2ccccc12 | · | 45* | ·
Cc1ccnc(NS(=O)(=O)c2cccc3nsnc23)c1 | 7 | · | -10
CC(C)CCn1c(Oc2ccccc2Cl)nc2c1c(=O)n(C)c(=O)n2C | 5 | 49* | -2
N#Cc1c(Nc2ccccc2)c(C=NCCN2CCOCC2)c[nH]c1=O | 1 | 3 | -4
CCC(C(=O)NC1CCCC1)N(Cc1ccco1)C(=O)Cn1nnc(-c2ccc(C)cc2)n1 (stereo not given) | -6 | 3 | 10
Cc1ccccc1CNC(=O)c1ccccc1N | 3 | 1 | -6
COc1ccc2nc(NC(=O)c3cc(C)oc3C)sc2c1 | -2 | 37 | 2
CCN(CC)S(=O)(=O)c1ccc(NC(=O)COC(=O)CN2C(=O)c3ccccc3C2=O)cc1 | 2 | 8 | -5
CN1CCCCC1=NCCCn1cnc2c1c(=O)n(C)c(=O)n2C | -7 | 19* | 9
